A short description of assay [1]: qHTS drug screen for cell cycle checkpoint inhibitors in PARPi-resistant BRCA-mutant ovarian cancer cell lines. (AID 1963452). Also: potency is read from the fitted curve at half-maximal effect. To be noted: PEO1/OlaR viability, CellTiter-Glo luminescence, 96 h; for Z-AUC: stronger effect = lower value. Put shortly: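 PEO1, PEO4 and PEO1/OlaR ovarian cancer cells, 600 per well, exposed 96 h at 37C to a dilution series. Viability read by CellTiter-Glo luminescence, normalized to DMSO and empty wells; activity summarized as Z-AUC.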
Background: In qHTS, concentration-response curves come from the screen itself.

The nature of assay [2]: qHTS for identification of novel therapeutic agents for treatment of microphthalmiaassociated transcription factor (MiT) renal cell carcinoma (RCC) (AID 1963991). To be noted: CellTiter-Glo, 48 h, stronger effect = lower value. The method in brief: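 Viability of three TFE3-fusion renal carcinoma lines measured by CellTiter-Glo after 48 h treatment with each of 1912 compounds at 11 concentrations. Responses scaled between DMSO (100%) and empty wells (0%) before curve fitting.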

The mark [3] stands for this setting: measured here: PEO1 parental Z-AUC.
The mark [4] stands for this setting: TFE3-RCC UOK109 viability, measured here: UOK109 Z-AUC.
Setting [5] is: TFE3-RCC viability, measured here: UOK124 Z-AUC.
The mark [6] stands for this setting: TFE3-RCC viability, measured here: UOK145 Z-AUC.

Records with an inconclusive call do not appear. Calls of active or inactive are those of the source. Calls follow the shape of the full dose curve.

For the compound `CCCS(=O)(=O)Nc1ccc(F)c(C(=O)c2c[nH]c3ncc(-c4ccc(Cl)cc4)cc23)c1F`, the Z-AUC was 0.0673 (inactive) in assay [1], -0.745 in assay [1] (setting [3]) and -0.427 in assay [1] (measured here: PEO4 Z-AUC).
For `CO[C@@H]1[C@H](N(C)C(=O)c2ccccc2)C[C@H]2O[C@]1(C)n1c3ccccc3c3c4c(c5c6ccccc6n2c5c31)C(=O)NC4`, the Potency in assay [1] is 1.55 µM (active). Besides, the Z-AUC in assay [1] (setting [3]) was -1.27; in assay [1] (measured here: PEO4 Z-AUC), -1.21.
Take `Cc1cc2c(F)c(Oc3ncnn4cc(OC[C@@H](C)O)c(C)c34)ccc2[nH]1`: the figures for the Z-AUC in assay [1], in assay [1] (setting [3]) and in assay [1] (measured here: PEO4 Z-AUC) were 0.786 (inactive), 0.535 and 0.987, respectively.
On to `CCn1c(-c2nonc2N)nc2c(C#CC(C)(C)O)ncc(OC[C@H]3CCCNC3)c21`, for which the Z-AUC in assay [1] was 1.22 (inactive); in assay [1] (setting [3]), 0.92; in assay [1] (measured here: PEO4 Z-AUC), 1.41.
As for `CCCC(CCC)C(=O)O`, the Z-AUC in assay [1] was 0.56 (inactive); in assay [1] (setting [3]), 0.704; in assay [1] (measured here: PEO4 Z-AUC), 0.624.
The matching figures for `OCCC#Cc1nc(-c2ccc(F)cc2)c(-c2ccncc2)n1CCCc1ccccc1`: 1.23 (inactive), 0.482 and 0.663.
As to `Cc1cnc(Nc2ccc(OCCN3CCCC3)cc2)nc1Nc1cccc(S(=O)(=O)NC(C)(C)C)c1`, the Potency in assay [1] was 1.95 µM (active). Besides, the Z-AUC in assay [1] (setting [3]) was -1.63; in assay [1] (measured here: PEO4 Z-AUC), -1.56.
As for `Fc1ccc(Cl)cc1-c1nc(Nc2ccncc2)c2nccnc2n1`, the Z-AUC is 0.985 (inactive) in assay [1], 1.18 in assay [1] (setting [3]) and 1.09 in assay [1] (measured here: PEO4 Z-AUC).
With `CS(=O)(=O)Oc1ccc2c(NC(N)=O)c(C(=O)c3ccc(Cl)cc3Cl)oc2c1`, the Z-AUC was 1.2 (inactive) in assay [1], 1.13 in assay [1] (setting [3]) and 1.11 in assay [1] (measured here: PEO4 Z-AUC).
As to `O=c1[nH]c(-c2ccc(C(F)(F)F)cc2)nc2c1CSCC2`, the Z-AUC was 0.604 (inactive) in assay [1], 0.431 in assay [1] (setting [3]) and 0.432 in assay [1] (measured here: PEO4 Z-AUC).
On to `CS(=O)(=O)c1ccc(C(=O)Nc2ccc(Cl)c(-c3ccccn3)c2)c(Cl)c1`, for which the Z-AUC in assay [1] is 0.211 (inactive); in assay [1] (setting [3]), -0.252; in assay [1] (measured here: PEO4 Z-AUC) it was -0.353.
On to `O=C1[C@H](Cc2ccc(O)cc2)N2C(=O)CCN(C(=O)NCc3ccccc3)[C@H]2CN1Cc1cccc2ccccc12`, for which the results for the Z-AUC in assay [1], in assay [1] (setting [3]) and in assay [1] (measured here: PEO4 Z-AUC) were 0.428 (inactive), 0.318 and 0.0223, respectively.
Consider `Cc1cc(-c2ccc(CC(=O)Nc3ccc(-c4cccnc4)cc3)cc2)ccn1`, for which the Z-AUC was 1.38 (inactive) in assay [1], 0.679 in assay [1] (setting [3]) and 0.307 in assay [1] (measured here: PEO4 Z-AUC).
Regarding `CN(C)c1ccc(Nc2nc(N)n(C(=O)c3c(F)cccc3F)n2)cc1`, the Z-AUC in assay [1] was 0.994 (inactive); in assay [1] (setting [3]), 0.58; in assay [1] (measured here: PEO4 Z-AUC), 0.398.
In the case of `Cc1c(CCOc2ccc(C(=O)O)cc2)c2cc(Cl)ccc2n1C(c1ccccc1)c1ccccc1`, the figures for the Z-AUC in assay [1], in assay [1] (setting [3]) and in assay [1] (measured here: PEO4 Z-AUC) were 0.749 (inactive), 1.16 and 0.896, respectively.
In the case of `CCN(CC)CCCC(C)Nc1ccnc2cc(Cl)ccc12` (stereo not drawn), the results for the Z-AUC in assay [1], in assay [1] (setting [3]) and in assay [1] (measured here: PEO4 Z-AUC) were 0.106 (inactive), 0.505 and 0.615, respectively.
Consider `CCCCCCCc1ccc(CCc2cccc(O)c2C(=O)O)cc1`, for which the Z-AUC in assay [1] is 1.13 (inactive); in assay [1] (setting [3]) it was 0.41; in assay [1] (measured here: PEO4 Z-AUC) it was 0.518.
The matching figures for `Nc1ncnc2nc(-c3ccc(N4CCOCC4)nc3)cc(-c3cccc(Br)c3)c12`: 0.819 (inactive), 1.06 and 0.514.
On to `CC(C)(N)C(=O)N[C@H](COCc1ccccc1)C(=O)N1CCC2(CC1)CN(S(C)(=O)=O)c1ccccc12`, for which the values for the Z-AUC in assay [1], in assay [1] (setting [3]) and in assay [1] (measured here: PEO4 Z-AUC) were 1.64 (inactive), 1.18 and 1.52, respectively.
In the case of `CNCc1ccc(-c2[nH]c3cc(F)cc4c3c2CCNC4=O)cc1`, the Z-AUC was 0.567 (inactive) in assay [1], 0.569 in assay [1] (setting [3]) and 0.848 in assay [1] (measured here: PEO4 Z-AUC).
Turning to `COc1ccc(-c2c(-c3ccc(O)cc3O)n[nH]c2C)cc1`, the Z-AUC in assay [1] is 0.835 (inactive); in assay [1] (setting [3]), 0.673; in assay [1] (measured here: PEO4 Z-AUC), 1.1.
The like results for `Nc1nc2[nH]cc(CCc3ccc(C(=O)N[C@@H](CCC(=O)O)C(=O)O)cc3)c2c(=O)[nH]1` were, in that order, 1.34 (inactive), 1.12 and 1.26.
As for `CCC(=O)N[C@H]1CC[C@H](C(=O)N(C)c2ccc(-c3nc4ccccc4o3)cc2)C1`, the results for the Z-AUC in assay [1], in assay [1] (setting [3]) and in assay [1] (measured here: PEO4 Z-AUC) were -0.0495 (inactive), -0.000542 and 0.214, respectively.
On to `COCCNCCCn1c(C(=O)CF)c(-c2ccc(C)cc2)c2c(N)ncnc21`, for which the Z-AUC is 0.937 (inactive) in assay [1], 1.02 in assay [1] (setting [3]) and 1.22 in assay [1] (measured here: PEO4 Z-AUC).
The like results for `Nc1nccc(-c2ccc3noc(-c4ccc(Cl)cc4)c3c2)n1` were, in that order, 0.305 (inactive), 0.344 and 0.149.
For `CN(C)c1ccc(C2Nc3ccc4ccccc4c3C3=C2C(=O)CC(C)(C)C3)cc1Br` (stereo not drawn), the Z-AUC in assay [1] was -0.197 (inactive); in assay [1] (setting [3]) it was -0.276; in assay [1] (measured here: PEO4 Z-AUC), 0.333.
As to `CC(C)c1onc(-c2c(Cl)cccc2Cl)c1COc1ccc(/C=C/c2cccc(C(=O)O)c2)c(Cl)c1`, the figures for the Z-AUC in assay [1], in assay [1] (setting [3]) and in assay [1] (measured here: PEO4 Z-AUC) were 0.394 (inactive), -0.0133 and 0.0704, respectively.
With `COc1cc(Oc2ccnc3cc(OC)c(OC)cc23)ccc1NC(=O)NC(C)c1nccs1` (stereo not drawn), the Z-AUC in assay [1] was -0.894 (inactive); in assay [1] (setting [3]), -0.402; in assay [1] (measured here: PEO4 Z-AUC), -0.764.
For `C[C@@H]1CN(Cc2ccc(F)cc2)[C@@H](C)CN1C(=O)c1cc2c(C(=O)C(=O)N(C)C)cn(C)c2cc1Cl`, the results for the Z-AUC in assay [1], in assay [1] (setting [3]) and in assay [1] (measured here: PEO4 Z-AUC) were 0.142 (inactive), 0.03 and 0.299, respectively.
Take `Cc1ccc(NC(=O)c2cccc(C(C)(C)C#N)c2)cc1Nc1ccc2ncn(C)c(=O)c2c1`: the values for the Z-AUC in assay [1], in assay [1] (setting [3]) and in assay [1] (measured here: PEO4 Z-AUC) were 0.851 (inactive), 0.186 and 0.24, respectively.
Regarding `CCc1cc(Nc2nccc(-c3c(-c4ccc(OC)c(C(=O)Nc5c(F)cccc5F)c4)nc4ccccn34)n2)c(OC)cc1N1CCC(N2CCN(S(C)(=O)=O)CC2)CC1`, the results for the Z-AUC in assay [1], in assay [1] (setting [3]) and in assay [1] (measured here: PEO4 Z-AUC) were -0.4 (inactive), -0.657 and -0.933, respectively.
The matching figures for `CNC(=O)c1ccccc1Sc1ccc2c(/C=C/c3ccccn3)n[nH]c2c1`: 0.578 (inactive), 0.269 and 0.241.
For `O=C(c1cc(Cc2n[nH]c(=O)c3ccccc23)ccc1F)N1CCN(C(=O)C2CC2)CC1`, the figures for the Z-AUC in assay [1], in assay [1] (setting [3]) and in assay [1] (measured here: PEO4 Z-AUC) were 0.491 (inactive), -0.378 and 0.0684, respectively.
For the compound `COc1cc2nccc(Oc3ccc(NC(=O)NC4CC4)c(Cl)c3)c2cc1C(N)=O`, the values for the Z-AUC in assay [1], in assay [1] (setting [3]) and in assay [1] (measured here: PEO4 Z-AUC) were -1.2 (inactive), 0.621 and 0.0753, respectively.
The like results for `COc1ccc2c3n(c(=NC(=O)c4cccnc4)nc2c1OC)CCN3` were, in that order, -0.738 (inactive), -0.328 and -0.378.
As for `OC(CCN1CCCCC1)(c1ccccc1)C1CC2C=CC1C2` (stereo not drawn), the Z-AUC in assay [1] is -0.614 (inactive); in assay [1] (setting [3]), -0.36; in assay [1] (measured here: PEO4 Z-AUC), -0.607. Besides, the results for the z-score in assay [2] (setting [4]), in assay [2] (setting [5]) and in assay [2] (setting [6]) were 0.676, 0.56 and 0.997, respectively.
`c1ccc([C@H]2CN3CCSC3=N2)cc1`: the Z-AUC in assay [1] is -0.761 (inactive); in assay [1] (setting [3]) it was -0.401; in assay [1] (measured here: PEO4 Z-AUC) it was -0.638. For the same compound, the z-score in assay [2] (setting [4]) was found to be 0.343; in assay [2] (setting [5]) it was 0.703; in assay [2] (setting [6]), 0.523.
In the case of `CC[C@H](Nc1ncnc2nc[nH]c12)c1nc2cccc(F)c2c(=O)n1-c1ccccc1`, the Z-AUC in assay [1] was 0.714 (inactive); in assay [1] (setting [3]), 0.526; in assay [1] (measured here: PEO4 Z-AUC), 0.476.
The like results for `COc1c(Cl)cc2c([nH]c3cnccc32)c1NC(=O)c1cccnc1C` were, in that order, 1.1 (inactive), 0.859 and 0.857.

Values taken from PubChem BioAssay (NCATS).
